# Columns and labels:
# Experiment in all cases: PBM binding z-score (relative to random genomic background probes); higher = stronger binding; sequences stand for … in GC…GCGATTGACAGCGTAGAATGAAGG
# [1] = tested on: PPARg:RXRa DBDmut IVT, anti-RXR (DBD mutation: RXRa K156A/R161A, NR concentration 270 nM, RXRa partner concentration 90 nM)
# Method in brief: (§1)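 Ligand-free nuclear receptor dimers were bound for 1 h to custom Agilent 4×180K protein-binding microarrays. Detection used antibodies against each partner (one per run). Binding z-scores rest on regression-normalized fluorescence, with random background probes as the reference.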
# [2] = tested on: PPARg:RXRa IVT, anti-PPARg (NR concentration 270 nM, RXRa partner concentration 90 nM)
# Method in brief: as §1
# [3] = tested on: PPARg DBDmut:RXRa IVT, anti-PPARg (DBD mutation: PPARg1 K132A/R137A, NR concentration 270 nM, RXRa partner concentration 90 nM)
# Method in brief: as §1
# [4] = tested on: PPARg DBDmut IVT, anti-PPARg (DBD mutation: PPARg1 K132A/R137A, NR concentration 270 nM)
# Method in brief: as §1
# [5] = tested on: PPARg homodimer (NR concentration 180 nM)
# Method in brief: as §1
# [6] = tested on: PXR:RXRa (NR concentration 270 nM, RXRa partner concentration 90 nM)
# Method in brief: as §1
# [7] = tested on: PXR homodimer (NR concentration 270 nM)
# Method in brief: as §1
# [8] = tested on: RARa:RXR (NR concentration 270 nM, RXRa partner concentration 90 nM)
# Method in brief: as §1
# [9] = tested on: RARa homodimer (NR concentration 270 nM)
# Method in brief: as §1
# [10] = tested on: RARb:RXRa (NR concentration 270 nM, RXRa partner concentration 90 nM)
# Method in brief: as §1
# [11] = tested on: RARb homodimer (NR concentration 270 nM)
# Method in brief: as §1
# [12] = tested on: RARg:RXRa (NR concentration 270 nM, RXRa partner concentration 90 nM)
# Method in brief: as §1
# [13] = tested on: RARg homodimer (NR concentration 270 nM)
# Method in brief: as §1
# [14] = tested on: RXRa DBDmut IVT, anti-RXR (DBD mutation: RXRa K156A/R161A, NR concentration 90 nM)
# Method in brief: as §1
# [15] = tested on: RXRa homodimer (NR concentration 180 nM)
# Method in brief: as §1
# [16] = tested on: THRa:RXRa (NR concentration 90 nM, RXRa partner concentration 90 nM)
# Method in brief: as §1
# [17] = tested on: THRa homodimer (NR concentration 90 nM)
# Method in brief: as §1
# [18] = tested on: VDR homodimer (NR concentration 270 nM)
# Method in brief: as §1
Sequence,PBM binding z-score [1],PBM binding z-score [2],PBM binding z-score [3],PBM binding z-score [4],PBM binding z-score [5],PBM binding z-score [6],PBM binding z-score [7],PBM binding z-score [8],PBM binding z-score [9],PBM binding z-score [10],PBM binding z-score [11],PBM binding z-score [12],PBM binding z-score [13],PBM binding z-score [14],PBM binding z-score [15],PBM binding z-score [16],PBM binding z-score [17],PBM binding z-score [18]
CATACAGGGTTAGCTAGGCCAGAGTAGGGACGGC,-0.169,0.541,-0.056,-0.72,-0.367,-0.275,-0.684,0.13,-0.529,1.07,0.276,0.782,0.633,-0.487,0.914,0.66,-0.483,-0.636
TCTGCTAGGTCAACGATGGTTAGCTAATCTGCTA,4.04,4.11,0.206,0.0855,0.625,1.24,-0.803,2.11,-0.888,4.14,2.99,3.97,5.29,1.1,2.75,2.9,0.466,-0.391
TCTAGCAGGCCAGAGGGTCACTAAAGAGGTACGG,0.806,0.475,-0.497,-1.37,0.659,1.14,-0.609,1.8,-0.574,2.05,2.52,2.5,2.05,-0.16,2.02,1.39,-0.413,0.287
CGAACTAGGTCATCCAGGACGGTGAATACATTGA,7.81,8.21,2.02,0.711,0.484,1.5,0.391,2.02,0.0502,3.78,2.81,4.14,4.7,1.85,3.01,3.07,1.04,1.3
AGAATGAGGTTATTAAGAGCAGGGAATTGCGGTC,2.93,2.39,0.24,-0.178,0.998,1.08,0.932,1.42,0.134,1.47,1.16,1.1,0.698,2.01,1.48,2.14,0.798,1.21
AGAATGAGGTTATACGAAGATCAGGGAAGAAAGT,2.26,2.05,0.807,0.512,0.484,1.04,0.292,1.61,0.714,1.3,0.559,1.71,1,1.38,2.09,2.01,0.403,0.752
TGAATGAGGTTATAAGAACAGGGAACGTTGCAAA,0.968,1.75,0.842,0.453,0.709,0.563,-0.0582,1.32,-0.0801,1.11,-0.0181,1.21,1,0.468,1.89,1.62,0.00377,0.365
TGAATGAGCTTATAAGATCAGGGAACGTTGCAAA,-1.43,-0.528,0.471,0.179,-0.626,-0.456,-0.325,-0.125,-0.206,-1.12,-1.21,-0.305,-0.288,-1.2,-0.211,-0.371,-1.18,-0.577
ATCTCTAGGTAAGACTCAGTTGAGTGAAGAACGC,1.79,0.839,0.212,0.517,0.307,-0.135,0.188,-0.38,0.696,0.11,-0.154,0.15,0.0573,0.17,-0.0983,0.492,0.309,0.119
TCTGCTAGGTCAACGATGGTCAGCTAATCTGCTA,4.23,4.22,0.762,0.898,1.44,1.67,-0.856,2.46,-0.93,4.01,3.36,4.01,4.95,1.24,2.42,3.15,0.461,-0.403
TCTTGTAGAACAGCAGGTTAAGAAAGCTGGCCAA,1.67,0.554,-0.871,-0.593,-0.509,0.0552,-0.772,-0.0223,-1.16,0.0879,-0.365,-0.24,-0.558,0.506,0.0431,-0.111,-1.15,-0.882
TCGAGTCGGTTAGGGGCATTCAGAATGGCGTCGA,0.464,-0.15,-1.37,-1.74,-0.435,0.545,-0.165,0.325,-1.4,0.501,0.345,-0.19,-0.321,0.196,0.0404,1.38,-0.39,1.12
GCTTACGGGTCAAAGGTTATAGGATGAATAGAAT,4.59,5.81,2.01,1.61,3.34,6.34,0.559,8.36,1.33,4.59,3.6,6.89,4.67,2.7,9.57,3.78,0.0155,1.65
TCGAGTAGGTTACCCATGGGGCATTCAGCTTTCT,2.81,2.66,-0.222,-0.778,-0.0262,0.0585,-0.728,0.457,-0.95,0.891,0.802,1.61,0.414,0.106,0.689,0.2,-0.507,-0.557
CTCGAAAGGTCGTGCACAGGTGAGTATACCAAAC,0.853,2.21,0.533,0.411,2.02,3.56,0.388,4.46,0.659,4.07,3.18,5.89,4.46,2.16,5.32,3.21,0.254,1.42
TCGTATAGGTAATACAGGTGAAAGTCGGCATCTA,2.32,2.24,0.787,1.03,0.975,0.742,0.293,0.746,1.16,0.691,0.603,0.62,0.295,1.08,0.949,1.15,0.259,0.57
TCGAGTAGGTTACCAATGAGGCATTCAGCTTTCT,3.32,2.35,0.0818,-0.605,-0.815,-0.0047,-0.892,0.302,-1.06,0.723,-0.0486,0.457,0.0733,0.229,0.47,-0.137,-0.781,-1.08
ACTATTAGTTGACACGAGGGCAACCGATAGGTTG,0.272,1.04,0.784,0.778,0.695,1.75,0.634,1.74,0.708,1.59,1.76,1.56,1.34,0.816,1.22,3.07,0.699,1.07
TCTTATAGATCAGCAGGTTAAGAAAGCTGGCCAA,1.67,0.0176,0.00144,-0.0268,0.0461,0.161,-0.509,0.109,-0.091,0.115,-0.092,0.0544,-0.0955,0.704,0.376,0.0186,-0.656,-0.144
CCTAGCAGGCCAATCTGGGTCAATCAAGGCTTGA,3.86,4.7,-0.527,-1.3,0.323,0.743,-0.691,2.06,-0.918,1.31,1.85,0.779,1.13,0.108,0.518,3.67,-0.0726,-0.0739
CAGCCTAGGTCAAGGCCAGTATAGGAGGAACGTT,2.48,2.33,-0.75,-0.631,0.784,1.3,-0.176,1.93,-0.377,4.07,3.01,4.16,4.9,0.701,2.75,2.75,0.86,0.353
TCTGCTAGGTCAGTTGGTCAGCGAACGAGCTGCC,2.76,3.21,-0.0304,0.518,0.0639,0.0473,-0.82,0.461,-1.14,3.55,2.57,2.96,3.87,0.527,0.834,1.21,-0.151,-0.461
CTACCAAGGTGAACAAGGTCGTGGATTACTATTC,2.25,3.01,1.26,-0.0966,1.98,2.46,0.298,2.92,0.0898,2.45,2.22,2.24,1.63,0.592,2.7,3.64,2.18,1.27
CCTACTGGGCCAAAATGGTCATTGATGCCGATAA,2.55,2.95,-0.67,-0.0275,0.212,-0.439,-0.289,0.45,0.0345,0.172,0.177,0.104,0.0823,-0.811,-0.05,-0.37,-0.637,-0.747
AATACTGGGTCACTAGGCCAGAGTAGGTACGAAT,6.63,7.76,5.62,2.22,1.9,0.792,0.0229,1.53,0.983,3.19,2.47,2.99,3.54,0.506,2.37,1.81,0.283,0.859
CCTGACAGGTGAGAAGGTAACTCAGCCTCGATTA,1.12,0.913,-0.717,-0.671,0.832,-0.216,-0.0629,0.621,-0.07,0.751,0.33,0.701,0.393,-0.0911,0.509,0.346,-0.0701,-0.656
ATCTCTAAGTAAGACTCAGTTCAGTGAAGAACGC,0.103,0.218,0.885,1.04,0.659,0.518,1.83,0.541,1.22,0.15,0.513,0.345,0.42,0.804,-0.0426,0.401,0.351,1.57
TTACCAATGTGAGCTGAGGTCGTTGATCCAACTC,-0.252,-0.0612,0.679,-0.281,-0.49,2.46,0.562,1.53,-0.185,0.439,0.861,0.247,-0.299,0.122,0.752,3.25,1.54,2.7
CGATCTAGGTCAAGGACAGTGAATCTCCGCACGC,7.91,8.16,4.56,2.13,2.28,0.815,0.057,2.01,0.269,3.87,2.75,3.6,4.45,1.55,2.2,3.07,2.46,0.43
